Screening results: PubChem BioAssay, The Scripps Research Institute Molecular Screening Center
hcDAF-12 act – activates DAF-12 receptor from parasite H. contortus; HEK293 hcDAF-12 lit1-tk-luc reporter, luminescence; 0% DMSO, 100% Δ7-dafachronic acid; activation, % at 6.8 µM; 370,000 tested, 1.4% active;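 active means activation above the mean of all tested compounds plus 3 SD, cut at about 5.5% in these data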;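 further: 100% = response to 3 µM Δ7-dafachronic acid high control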
DAX1 inh-1 – NR0B1 (DAX1) inhibition. HEK293 Gal4-DAX1 luciferase reporter, luminescence. inhibition, % at 6.75 µM. P51843. 340,000 tested, 0.99% active. AID 504766;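 active means inhibition above the mean over all tested compounds plus 3 SD, cut at about 4.2% in these data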;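 further: 0% = DAX1-transfected cells with DMSO and 100% = empty-vector control cells with DMSO; inhibition shows as a rise in luminescence from relieved DAX1 repression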
Target sequence (P51843 207-470 limits assumed): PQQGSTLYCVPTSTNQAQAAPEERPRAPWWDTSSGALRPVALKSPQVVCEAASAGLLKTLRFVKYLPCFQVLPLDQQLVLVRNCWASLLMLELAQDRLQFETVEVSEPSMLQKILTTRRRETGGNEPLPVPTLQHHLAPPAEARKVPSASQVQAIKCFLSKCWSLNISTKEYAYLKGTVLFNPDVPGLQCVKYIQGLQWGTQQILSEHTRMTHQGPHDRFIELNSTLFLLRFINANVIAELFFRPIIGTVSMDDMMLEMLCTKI
ssDAF12 agonist – S. stercoralis DAF-12 activation, primary screen; AID 652126; activation, % at 6.8 µM; 370,000 tested, 1% active; HEK293 ssDAF-12/GRIP1 lit1-tk-luc reporter, luminescence; % of 3 µM dafachronic acid response;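 active means activation above the mean over all tested compounds plus 3 SD, cut at about 0.9% in these data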;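 further: 0% = DMSO-only wells and 100% = 3 µM delta7-dafachronic acid wells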
SMARCA2 activ – increases SMARCA2 function in MMTV reporter cells. 370,000 tested, 1% active. MG213 cells, MMTV-luciferase reporter, dexamethasone, overnight. AID 652017. activation, % at 9.1 µM; in the data active means activation above about 7.8%;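 further: 0% = vehicle wells and 100% = reference activator wells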
DAX1 inh-2 – inhibitors of DAX1 repression of SF-1 activated StAR promoter | HEK293T StAR-luciferase reporter, SF-1/DAX-1 repression relief | inhibition, % at 6.8 µM | 370,000 tested, 1.1% active | AID 652010;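 active means inhibition above the mean over all tested compounds plus 3 SD, cut at about 3.6% in these data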;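 further: 0% = DAX-1 cells with DMSO and 100% = cells lacking DAX-1 with DMSO; higher inhibition means more luminescence from relief of DAX-1 repression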
hgDAF12 agonist – hgDAF-12 agonism, primary luciferase screen; HEK293 GAL4-hgDAF12 UAS-luciferase reporter, agonist luminescence; normalized to butyrate control; AID 687014; activation, % at 6.8 µM; 370,000 tested, 1.8% active;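 active means activation above a cutoff set at the mean of all screened compounds plus 3 SD, cut at about 10% in these data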;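 further: 0% = DMSO wells and 100% = sodium butyrate wells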
LXRb hcDAF ctr – activates human LXR-beta, counter-screen for hcDAF-12 agonists; shares compounds with hcDAF-12 act; HEK293 Gal4-LXR tk-luc reporter, luminescence, 24 h; normalized: DMSO 0%, positive control 100%; activation, % at 6.8 µM; 3,400 tested, under 10 active;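 active means mean percent activation of the reporter above a cutoff set as the average over tested compounds plus their standard deviation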
Target sequence (P55055 whole entry, looked up, the tested form may be a part): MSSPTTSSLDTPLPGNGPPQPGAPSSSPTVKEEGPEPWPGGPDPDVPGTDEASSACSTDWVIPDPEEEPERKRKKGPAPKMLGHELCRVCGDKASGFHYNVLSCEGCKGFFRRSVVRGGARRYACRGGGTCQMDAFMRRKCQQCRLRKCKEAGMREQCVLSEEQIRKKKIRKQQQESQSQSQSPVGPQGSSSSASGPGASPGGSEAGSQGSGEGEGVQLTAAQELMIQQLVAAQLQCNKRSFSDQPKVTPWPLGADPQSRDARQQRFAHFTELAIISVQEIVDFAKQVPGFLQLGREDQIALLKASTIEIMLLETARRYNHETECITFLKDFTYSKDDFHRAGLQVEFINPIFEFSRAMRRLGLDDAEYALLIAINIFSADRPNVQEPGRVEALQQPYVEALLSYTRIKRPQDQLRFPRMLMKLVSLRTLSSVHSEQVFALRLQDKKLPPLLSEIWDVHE
hcDAF12 ag – hcDAF-12 agonism, confirmation assay. shares compounds with hcDAF-12 act. 3,400 tested, 61% active. HEK293 hcDAF-12 lit1-tk-luc reporter, luminescence; % of Δ7-dafachronic acid response. activation, % at 6.8 µM;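 active means mean activation across triplicate tests above the threshold derived from the earlier primary screen, cut at about 5.5% in these data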;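 further: 0% = DMSO only wells and 100% = 3 µM Δ7-dafachronic acid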
* = called active by the depositor; . = no result given. This is a sample that favours compounds with a hit; in the whole collection about 4.8% have one here.

SMILES	hcDAF-12 act	DAX1 inh-1	ssDAF12 agonist	SMARCA2 activ	DAX1 inh-2	hgDAF12 agonist	LXRb hcDAF ctr	hcDAF12 ag
CCc1nc2oc3ccccc3c(=O)c2c(=O)n1-c1ccccc1	8.8*	3.2	1.2*	0.4	2.2	12.7*	0.6	8.7*
CCCCCCN1CCN(C2CN(Cc3cn(Cc4cccc(Cl)c4)nn3)S(=O)(=O)C2)CC1 (stereo not given)	-1.5	.	-1.6	-8.2	-1.6	-1.5	.	.
COc1ccccc1C(=O)NC(=S)Nc1ccccc1N1CCCC1	7.1*	1.6	-0.2	-3.0	-2.1	-2.3	0.1	7.6*
COc1ccc(C(=O)C[C@@H]2OC[C@H](Cc3ccccc3)N2S(=O)(=O)c2ccc(C)cc2)cc1OC	-2.1	.	-1.1	-1.2	-0.4	1.1	.	.
COc1ccccc1Cc1c(C(C)(C)C)nc2ccc(C)cn12	6.6*	.	0.8	3.5	0.4	7.1	-0.1	4.0
Cc1ccc(NC(=O)C(=O)NCc2ccc(/C=N/NC(=O)c3c(C)nc4ccccn34)o2)cc1	4.0	-0.4	-1.5	3.2	0.9	1.8	.	.
CC(=O)c1cccc2c(O)c(C3=Nc4ccccc4C3=O)[nH]c12	6.6*	0.4	1.2*	2.4	1.2	4.9	0.6	7.1*
CCCCOc1ccc(C(O)C(CN2CCOCC2)c2ccccc2)cc1 (stereo not given)	-1.3	-1.2	-0.7	-2.4	-0.7	-2.1	.	.
N#C/C(=C\c1ccc(-c2ccc(C(=O)O)cc2)o1)C(=O)Nc1ccc(F)cc1	6.9*	-0.7	0.3	2.9	1.1	9.3	0.1	5.4
Cc1ccc(/C=C/C(=O)Nc2ncc(C)s2)o1	7.2*	1.7	0.0	7.6	2.9	9.0	1.1	4.7
COc1ccc(-n2nc3cc(C)c(N)cc3n2)cc1Cl	1.8	1.5	-0.3	0.4	0.3	0.2	.	.
COc1cccc(C2=CC(=O)C[C@H](c3ccc4c(c3)OCO4)C2)c1	.	0.7	.	.	.	.	.	.
O=S1(=O)N[C@H](Cc2ccccc2)COc2cc(N3CCCCC3)ccc21	1.4	.	-0.2	0.2	-0.3	4.8	.	.
O=C1C2CCCN2C(c2cccc(F)c2)N1c1cccc(Cl)c1 (stereo not given)	-0.7	1.4	-0.9	2.0	-0.4	0.1	.	.
Cc1cscc1NC(=O)/C=C/C(=O)O	6.8*	.	-0.2	-1.1	0.5	1.0	-0.4	1.2
O=C(/C(=C(\[O-])c1ccccc1)[n+]1ccc2ccccc2c1)c1ccccc1	8.1*	-0.2	0.7	-0.7	0.6	3.4	-0.1	5.4
CCCc1nc2oc3ccccc3c(=O)c2c(=O)n1-c1ccccc1	9.5*	.	1.2*	1.8	0.5	4.3	0.5	8.0*
Cc1cc(Cl)ccc1NC(=O)/C=N/O	2.0	2.5	-1.1	-2.1	0.3	-1.4	.	.
CCCCCCn1cnc2c(oc3nc4c(cc32)CCCC4)c1=O	0.2	-1.3	-1.1	2.9	0.6	7.5	.	.
CSc1sccc1/C=N/O	0.6	2.2	-1.9	3.6	0.4	1.6	.	.
Cn1c(NC(=O)C[n+]2cc(-c3ccccc3)n3c2CCC3)cc(=O)n(C)c1=O	7.1*	-0.8	-1.0	-2.2	0.3	2.2	-0.3	0.3
COC(=O)c1cc2c(s1)-c1ccccc1OC2	8.9*	0.5	0.0	3.3	1.0	3.9	0.3	3.1
CNc1nc(-c2ccccc2)[n+](-c2ccc(C)cc2)s1	11.3*	-1.8	1.1*	2.9	1.7	8.1	-0.3	-0.3
O=S(=O)(Nc1nc2ccccc2nc1N1CCN(c2ccccc2)CC1)c1ccc(F)cc1	8.3*	-1.4	0.8	-1.8	0.1	0.3	-0.1	5.1
COc1cc(F)ccc1Oc1cccc2c1S(=O)(=O)N(C1CC1)C[C@@H](COCc1ccccc1)O2	-2.0	.	-1.2	-4.4	-1.4	-1.1	.	.
SMILES	hcDAF-12 act	DAX1 inh-1	ssDAF12 agonist	SMARCA2 activ	DAX1 inh-2	hgDAF12 agonist	LXRb hcDAF ctr	hcDAF12 ag
CC(=O)NCCN=C(C)c1sc2ccccc2c1O	0.6	0.1	0.7	3.5	0.7	6.1	.	.
COC(=O)c1ccccc1NC(=O)CN1CCC(n2nnc3cc(F)ccc32)CC1	-1.2	1.2	-0.9	-4.0	-0.3	-0.9	.	.
O=C(N/N=C/c1cccc2ccccc12)c1ccccc1Cl	-2.0	0.0	-1.1	3.6	-0.1	1.8	.	.
COc1ccc(N(C(=O)/C=C/c2ccccc2)C2=CC3CCC(C2)N3C)cc1 (stereo not given)	-1.3	-0.4	-1.6	-3.2	0.8	3.4	.	.
CCOCCOC(=O)c1[nH]c2c(c1C)C(=O)CC(c1ccccc1)C2 (stereo not given)	0.1	-2.4	-1.0	2.5	0.4	-1.6	.	.
COc1ccc(-c2csc(NC(=O)c3c(C)noc3C)n2)cc1	-1.9	-1.0	-1.4	0.1	-1.9	-2.2	.	.
O=C(Nc1ccccc1Cl)c1cccs1	-0.5	0.6	-1.2	1.5	-0.5	1.6	.	.
O=C(/C=C/[C@H]1O[C@@H](n2cnc3c(NC(=O)c4ccccc4)ncnc32)[C@H](O)[C@@H]1O)N[C@@H](CO)Cc1c[nH]c2ccccc12	-0.3	.	-1.1	-5.3	0.1	2.6	.	.
COc1ccc2c(c1OC)C(=O)N1c3ccccc3SC21 (stereo not given)	8.8*	1.9	0.8	4.9	1.9	11.7*	0.8	7.5*
O=C(CSc1nnc(-c2ccc(O)cc2)n1Cc1ccco1)c1ccccc1	-1.7	-0.9	-0.9	1.4	-0.4	-2.3	.	.
COc1ccc(-n2nnnc2SCc2nc3ccccc3s2)cc1	8.1*	1.4	1.1*	5.9	1.2	9.4	1.0	11.2*
Cc1ccc(C)n1-c1ccc(-n2cnnn2)cc1	0.2	0.6	-1.1	-0.2	-0.1	1.0	.	.
COc1cc([N+](=O)[O-])ccc1N/C=C/C(=O)c1cccs1	17.4*	-1.8	2.3*	4.2	2.5	17.4*	1.4	15.9*
COC(=O)[C@]12CCCCC=C1N(Cc1ccc(OC)cc1)C(=O)[C@@H]2CC(=O)NCc1ccc(OC)c(OC)c1	-3.6	.	-0.4	-2.5	-0.8	-1.0	.	.
CN(C)c1cc2c3ccccc3n(C)c2cc1N	7.6*	1.6	0.0	-0.5	0.2	3.9	-0.2	4.0
O=C(/C(=C(\[O-])c1ccccc1)[n+]1ccc2ccccc2c1)c1ccc(Cl)cc1	9.8*	2.7	-0.1	-0.7	0.1	0.3	-0.2	4.7
COc1ccc(NC(=S)NCc2ccc(F)cc2)c(OC)c1	-0.6	0.5	-1.2	-0.7	-0.3	0.0	.	.
CSc1ccccc1C(=O)NCCc1ccc(S(=O)(=O)N2CCCCC2)cc1	-1.8	-0.6	-1.7	-1.9	-0.2	-1.6	.	.
Clc1ccc2nc(-c3ccc(Br)s3)cn2c1	14.9*	-2.1	1.0*	4.0	3.5	11.2*	1.4	18.8*
CN=c1scc(C)n1/N=C/c1ccc(O)cc1O	7.6*	-2.5	0.7	3.7	3.6*	6.3	1.9	6.6*
